The values that follow come from publication PMC7819943, “Rice protein-binding microarrays: a tool to detect cis-acting elements near promoter regions in rice”.

In all, about 35,000 sequences were measured (“fluorescence intensity (a.u.)”: median about 10,000, highest 2% from about 52,000 on). Only a selection was taken, and the highest values are over-represented in it overall.

The assay concerns the target T1, OsWOX13 (Oryza sativa, UniProt Q5QMM3 1-267).
T1 sequence: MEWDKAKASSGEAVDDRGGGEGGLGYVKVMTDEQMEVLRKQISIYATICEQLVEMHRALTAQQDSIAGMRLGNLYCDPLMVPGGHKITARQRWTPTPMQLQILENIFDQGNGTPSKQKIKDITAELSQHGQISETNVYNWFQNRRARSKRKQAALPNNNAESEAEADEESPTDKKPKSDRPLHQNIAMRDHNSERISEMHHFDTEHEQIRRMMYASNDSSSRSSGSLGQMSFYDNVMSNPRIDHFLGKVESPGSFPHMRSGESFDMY
As to the kind of experiment: protein-binding microarray (RPBM); PBS, 2% BSA, 51.3 ng/ul salmon testes DNA, 50 uM zinc acetate, 200 nM TF, 25 C, 1 h; high values mean tight binding. The following applies: protein: recombinant; tags: N-terminal polyhistidine and DsRed monomer fusion (pET32a); label: CyDye5-dUTP incorporated in the synthesized complementary strand; 3' TTTTT single-stranded linker to array surface; dsDNA, one strand shown. In short, it runs like this:
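For the binding signal, per-feature fluorescence intensity was read in arbitrary units on an Axon 4000B scanner. Before scanning, a 2% BSA-blocked custom Agilent array made double-stranded with Cy5-dUTP was washed after 1 h at 25 °C with 200 nM protein and 50 µM zinc acetate. The proteins were Ni–NTA-purified transcription factors with N-terminal polyhistidine and DsRed fusions, expressed in E. coli BL21-CodonPlus.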
Take “CGGATTAATTAGGCTTAATAAATTCATCTCGCAGTTTCCTCGGAGTCACCTAGTGCAG”: the binding signal is 50800 fluorescence intensity (a.u.).

For the sequence “TTGATTAAATACAAAATTAATAGTCAAAGTTTTAAAAGTTCGGAGTCACCTAGTGCAG”, the binding signal is 18200 fluorescence intensity (a.u.).

Take “TTAAAATTAACTTTAAAATTTAAATTTAGATTTTAATTTTCGGAGTCACCTAGTGCAG”: the binding signal is 25700 fluorescence intensity (a.u.).

For the sequence “TAACTAATTAGTTAACTAATCGTCAATGTCACTAGCTTCTCGGAGTCACCTAGTGCAG”, the binding signal was 45100 fluorescence intensity (a.u.).

For the sequence “TGAATGATTGCTCTTGTGCTAAGAGAATAGACTTTATCCCCGGAGTCACCTAGTGCAG”, the binding signal was 32000 fluorescence intensity (a.u.).

Take “CGTGATTAGAATCCATCTCCGACCGACCGCACATACAAAGCGGAGTCACCTAGTGCAG”: the binding signal is 43300 fluorescence intensity (a.u.).

Regarding “AATTGATTTACAATACTTCCTCCGTTTCACAATATAAGTGCGGAGTCACCTAGTGCAG”, the binding signal is 24700 fluorescence intensity (a.u.).

“GTAATAATTGATTGGTTCAGAAATTAATCACTAATTGTCCCGGAGTCACCTAGTGCAG”: the binding signal is 65000 fluorescence intensity (a.u.).

For “ATATTCAGCTGATTGGGGCATTGGGTATTTGCAGTGAGCACGGAGTCACCTAGTGCAG”, the binding signal is 18500 fluorescence intensity (a.u.).

As for “CAAAACGAAATTGATAGATCTTAATGAGTTGTACAACTTTCGGAGTCACCTAGTGCAG”, the binding signal was 20400 fluorescence intensity (a.u.).

“GGCCGATTGATTGGGTCCGAGTAATCTCGGAAATGTGGGGCGGAGTCACCTAGTGCAG”: the binding signal was 53600 fluorescence intensity (a.u.).

With “CACTGACGGAGAAATTTACCGGTCAATGGCCGTCGTCGGTCGGAGTCACCTAGTGCAG”, the binding signal is 18000 fluorescence intensity (a.u.).

For the sequence “CCGCAATTATTGGCCCTTAATTGTGAGGTTAATCCGTGGCCGGAGTCACCTAGTGCAG”, the binding signal was 60900 fluorescence intensity (a.u.).

For “CATTTGCTAATGACGGATTAATTAGGGTTTATAAATTCGTCGGAGTCACCTAGTGCAG”, the binding signal is 24400 fluorescence intensity (a.u.).

“AGGTGATCATGCAAGGTAGTCAACAGTGTACTGCTAGTTACGGAGTCACCTAGTGCAG”: the binding signal was 53800 fluorescence intensity (a.u.).

In the case of “GTAATTGGGCTTTCTTTGGGTAGTTATCGCTGGGCTTAATCGGAGTCACCTAGTGCAG”, the binding signal was 6360 fluorescence intensity (a.u.).

As to “TATGATTTGTCTACGTTACAAACATAAACCTTTTCTTCTCCGGAGTCACCTAGTGCAG”, the binding signal was 11400 fluorescence intensity (a.u.).

On to “CATATTGACAGCTTTGTAATTGCATTTGACAGGTTCAACCCGGAGTCACCTAGTGCAG”, for which the binding signal was 60500 fluorescence intensity (a.u.).

Regarding “TTTGGTTGGATTGGATTGGATTGGATTGGCTGCTTCCCTGCGGAGTCACCTAGTGCAG”, the binding signal is 25000 fluorescence intensity (a.u.).

In the case of “ACATTTGTGATTTTCCTAGGTAATGGTGAGATTTTATAGGCGGAGTCACCTAGTGCAG”, the binding signal was 3220 fluorescence intensity (a.u.).

Regarding “CTATTGATTTCTGCTGCTACTTTTCTATACTGTATTTTGTCGGAGTCACCTAGTGCAG”, the binding signal is 15500 fluorescence intensity (a.u.).

Turning to “AATAATTTGGTTAGTTATTGTTAAGGAGAAATTTGATTCCCGGAGTCACCTAGTGCAG”, the binding signal is 12500 fluorescence intensity (a.u.).

For “TAAGTATCCTTGATTGATTGCCTGATCGATCAGCTGCTAGCGGAGTCACCTAGTGCAG”, the binding signal is 55000 fluorescence intensity (a.u.).

As for “ATTTCTTAATTTAATGCTATTCTGACTCCTTGCACCTCTACGGAGTCACCTAGTGCAG”, the binding signal is 12300 fluorescence intensity (a.u.).

Regarding “GCAAATTAACTTAATTAATAAGTTGAGCAGCCTGTAGGCCCGGAGTCACCTAGTGCAG”, the binding signal is 58200 fluorescence intensity (a.u.).

For the sequence “TCGATTGACTGGACGAGGAATAGTAACCCTGCACATTGTGCGGAGTCACCTAGTGCAG”, the binding signal is 44100 fluorescence intensity (a.u.).

Consider “GATCTGATTGAGACATATCTGAAAATAATTTGCACGCAGACGGAGTCACCTAGTGCAG”, for which the binding signal was 30600 fluorescence intensity (a.u.).

For the sequence “CATGACATCGTCATTGACCGTGTCATCGTCAAGATGGATGCGGAGTCACCTAGTGCAG”, the binding signal is 4420 fluorescence intensity (a.u.).

For the sequence “TGTAATTATAATTTATTTTATTGTGATTTGATTTATCATCCGGAGTCACCTAGTGCAG”, the binding signal is 59800 fluorescence intensity (a.u.).

In the case of “AATTAAATTAGAGTATTCAGTTTGTATATAGTACATTTGTCGGAGTCACCTAGTGCAG”, the binding signal was 14000 fluorescence intensity (a.u.).

As to “GAACCTTTTGATTGATTCTCGTCCTACACGCTTGAAGGCGCGGAGTCACCTAGTGCAG”, the binding signal was 38200 fluorescence intensity (a.u.).

Regarding “GTAGATCAATTTCCTTAACCGAATATAGCAAGAATCCGACCGGAGTCACCTAGTGCAG”, the binding signal was 3270 fluorescence intensity (a.u.).

For the sequence “ATGACTTGACGAGGTAAATAAAATTGGACCGGGCAGCAAACGGAGTCACCTAGTGCAG”, the binding signal is 3900 fluorescence intensity (a.u.).

Regarding “CATTAATTAAACTAACCCATCCATTGATTGATTATCAGTGCGGAGTCACCTAGTGCAG”, the binding signal was 63500 fluorescence intensity (a.u.).

On to “TAAGTAATTGATTGGTAGCCAGCTTCTAACTTCTAGCTTACGGAGTCACCTAGTGCAG”, for which the binding signal is 63600 fluorescence intensity (a.u.).

For the sequence “CACATAATTGAACTGCTAATTTTATTCTAGTCGGAAGCACCGGAGTCACCTAGTGCAG”, the binding signal was 54600 fluorescence intensity (a.u.).

As to “TATAAAATTATAGATAATATAACATGTTTGCATGATGTTTCGGAGTCACCTAGTGCAG”, the binding signal was 5670 fluorescence intensity (a.u.).

Consider “TGTTAATTTGAAATTTGGAAGATGTAATTAACTGTTGCCACGGAGTCACCTAGTGCAG”, for which the binding signal is 46900 fluorescence intensity (a.u.).

With “TTCTCATTTTATTTAATTTAAAAGTAATTTATTACATGTTCGGAGTCACCTAGTGCAG”, the binding signal is 11600 fluorescence intensity (a.u.).

Turning to “CTAATTAGTTTTGGTTAGTACTTATAATTTTGTCCTAATGCGGAGTCACCTAGTGCAG”, the binding signal was 15700 fluorescence intensity (a.u.).

As to “AGGAATCGGAATTGATTTCATGCACTGATCGATCCATCCACGGAGTCACCTAGTGCAG”, the binding signal was 7970 fluorescence intensity (a.u.).

With “GTCATCAATGATTCAGTGTTAACTACTCCATTTCTAGAAACGGAGTCACCTAGTGCAG”, the binding signal was 3880 fluorescence intensity (a.u.).

With “AGTTCAATTGCTTTGATGAGTGAGCAGAGAGATGATGCAGCGGAGTCACCTAGTGCAG”, the binding signal was 3420 fluorescence intensity (a.u.).

In the case of “TTTTGATGAAATAAACTATGAAAATCCTGTGAAATTCATGCGGAGTCACCTAGTGCAG”, the binding signal is 7340 fluorescence intensity (a.u.).

On to “TCTCCAAGATTGATCCGCATCTCCAACTAAACCCTCTCCTCGGAGTCACCTAGTGCAG”, for which the binding signal is 7230 fluorescence intensity (a.u.).

In the case of “GTGATGAGTGATGACCCGGAGAATGAGAGAGGCGACTGTGCGGAGTCACCTAGTGCAG”, the binding signal was 3800 fluorescence intensity (a.u.).
